# Screens from PubChem BioAssay.
# Most compounds without a hit are left out; they make up all but 7.3% or so of the library.
# NPC1 prom act – activators of NPC1 promoter; Huh7 NPC1 promoter luciferase reporter, 24 h; hit rate 2.4% among 320,000; Potency, µM (series often up to 9.22 µM), without a hit: at the top dose activation, usual class: activators; also: % of control where 0% means no effect; nearly all actives have a fitted effect of over 60% in size
#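 Huh7 reporter cells (NPC1 promoter driving luciferase) are dosed with compound for 24 h at 37 °C, 5% CO2; luciferase detection reagent is then added and luminescence measured after 10 min at ambient temperature.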
# SMN2 splice enh – increases expression of the SMN2 splice variant; AID 1458; hit rate 2.8% among 210,000; Potency, µM (titrated, usually from 46.1 µM), inactives show top-dose activity change, positive = activation, hits mostly activators; HEK293 SMN2-luciferase splicing reporter, luminescence, 30-36 h; also: % of control where 0% means no effect; nearly all actives have a fitted effect of over 55% in size
#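 HEK293 cells carry an SMN2 […]–luciferase reporter in which exon 7 inclusion puts luciferase in frame. Cells were plated 10-12 h before compound addition, then incubated 30-36 h at 37C. ONE-Glo luminescence was read; sodium butyrate at 4.5 mM final served as control.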
# KinaseGlo FLuc – blocks Kinase-Glo luciferase, a counter-screen artifact; Q27757; Kinase-Glo luciferase, ATP luminescence, 8 min; Potency, µM (titrated, usually from 38.3 µM), for the others: at the top dose activity change, negative = inhibition, hits mostly inhibitors; hit rate 0.28% among 200,000; also: % is scaled to controls: 0 for no effect and ±100 for the full control effect; nearly all actives have a fitted effect of over 60% in size
#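 Compounds were added to a substrate mix at pH 7.2 (50 mM imidazole, 10 uM ATP, within the enzyme's linear range), followed by Kinase-Glo detection reagent; luminescence was measured after 8 minutes at ambient temperature.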
# Rab9 promoter act – activates the Rab9 promoter. Huh7 Rab9 promoter-luciferase reporter, luminescence, 24 h. Potency, µM (series often up to 9.22 µM), inactives show at the highest dose activation, negative = inhibition, most hits filed as activators. hit rate 2.8% among 320,000. AID 485297; also: % of control where 0% means no effect; nearly all actives have a fitted effect of over 60% in size
#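 Cell-based reporter: Huh7 stable for Rab9 promoter-driven luciferase, plated in reduced-serum medium with 10% FBS at 1500 cells/well, compound-treated 24 h at 37 °C, luminescence read after 10 min reagent.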
# FLuc modulator – inhibits or activates purified firefly luciferase, miR-21 counter-screen. hit rate 6.9% among 360,000. Potency, µM (doses to about 57.5 µM), without a hit: top-dose activity change, negative = inhibition, hits mostly inhibitors. AID 588342. P08659. purified FLuc, Km substrates, luminescence inhibition;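 also: plate controls were vehicle for no effect and reference inhibitor for full effect; nearly all actives have a fitted effect of over 55% in size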
# Target sequence (P08659 whole entry, looked up): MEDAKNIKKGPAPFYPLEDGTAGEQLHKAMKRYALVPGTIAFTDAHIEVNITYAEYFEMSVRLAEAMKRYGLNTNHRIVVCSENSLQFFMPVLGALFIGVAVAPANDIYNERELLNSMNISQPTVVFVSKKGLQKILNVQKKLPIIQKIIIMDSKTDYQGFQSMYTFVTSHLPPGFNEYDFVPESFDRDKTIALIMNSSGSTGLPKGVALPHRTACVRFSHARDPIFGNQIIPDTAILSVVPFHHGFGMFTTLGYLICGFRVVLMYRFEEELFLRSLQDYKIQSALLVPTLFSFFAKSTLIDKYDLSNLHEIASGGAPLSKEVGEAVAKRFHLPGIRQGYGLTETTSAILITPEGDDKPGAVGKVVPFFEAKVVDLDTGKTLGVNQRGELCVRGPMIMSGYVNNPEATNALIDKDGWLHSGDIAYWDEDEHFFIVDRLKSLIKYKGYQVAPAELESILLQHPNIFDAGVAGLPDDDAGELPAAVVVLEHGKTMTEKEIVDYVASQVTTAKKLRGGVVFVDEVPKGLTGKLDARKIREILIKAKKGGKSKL
#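 Biochemical qHTS of compounds, final roughly 60 µM downward over six points, against 10 nM purified firefly luciferase using Km concentrations of substrates (10 uM D-luciferin, 10 uM ATP) in Tris acetate pH 7.5 buffer; luminescence output.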
# ELG1 genotox – induces genotoxicity in HEK293T cells with luciferase-tagged ELG1. hit rate 1.3% among 330,000. Potency, µM (titrated, usually from 46 µM), inactives show at the highest dose activity change, positive = activation, actives largely listed as activators. HEK293T ELG1-luciferase reporter, luminescence, 16 h; also: % of control where 0% means no effect; nearly all actives have a fitted effect of over 60% in size
#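 ELG1-luciferase HEK293T cells, 2,000/well; compound pinned in; 16 hr, 37 °C, 5% CO2; ONE-Glo, 30 min RT; luminescence on CCD imager.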
# * marks the source's active call; other numbers are inactive results; ? = inconclusive; · = no result shown; [ ] = another dose, or the depositor's remark. Calls follow the shape of the dose curve; as a rule, active = well fitted curve in the direction sought with a large enough effect; inconclusive = small, poorly fitted or top-dose-only effect, or another doubt; inactive = no such curve, though single readings can be large; an effect the other way counts as inactive or inconclusive. Potency is read from the fitted curve at half-maximal effect.
SMILES,NPC1 prom act,SMN2 splice enh,KinaseGlo FLuc,Rab9 promoter act,FLuc modulator,ELG1 genotox
C/C(=N\NC(N)=O)c1ccc(-n2ccnc2)cc1,-5%,-3%,0%,1%,-1%,6%
CCOC(=O)CSc1nc(N)c(C(=O)Nc2ccc(N(C)C)cc2)s1,0%,-4%,11%,-7%,8.5µM*,9%
CC(Oc1ccccc1)C(=O)NC1=NCCS1 (stereo unspecified),?,14µM*,-6%,3.2µM*,15µM*,?
CCOc1ccc(-c2ccc(SC)nn2)cc1,0.63µM*,0.79µM*,3.2µM*,0.32µM*,0.48µM*,?
O=C(N/N=C/C(Br)=C/c1ccccc1)c1cccnc1,1%,·,·,12%,13µM*,?
CCCc1nc(N)c(C#N)c(-c2cccnc2)c1CC,1%,1%,-1%,-1%,0%,1%
CN(C)c1ccc(/C=C/c2nc3ccccc3s2)cc1,0%,-79%,11µM*,?,0.11µM*,-4%
CCSC1=C(C#N)C2(CCCCC2)C(C#N)=C(N)N1,-5%,-13%,-3%,13%,6µM*,-1%
O=[N+]([O-])c1ccc(NNC(=S)Nc2ccccc2)cc1,?,-38%,-11%,25%,?,?
N/C(=N\OC(=O)Cc1cccs1)c1cccc([N+](=O)[O-])c1,-3%,-3%,-3%,-2%,?,5%
Cc1cc(NC(=O)COC(=O)COc2ccc3c4c(c(=O)oc3c2)CCC4)no1,-5%,26%,-2%,-1%,-14%,-1%
Cc1ccc(NC(=O)CN(C)C(=O)CSc2n[nH]c(N)n2)cc1,1%,3%,3%,1%,2%,1%
O=C(O)c1cccc(N2C(=O)C3CC=CCC3C2=O)c1 (stereo unspecified),-2%,-1%,0%,-2%,1%,1%
FC(F)(F)c1cccc(NC(=S)NC2CCCC2)c1,-1%,-4%,-1%,0%,-7%,-10%
O=C(NCCc1ccccc1)c1cc(-c2ccc(Br)cc2)on1,·,-7%,·,·,-7%,·
CCO[C@@H]1OC(C(=O)O)=C[C@H](C2CCCCC2)[C@H]1CCCO,-4%,·,·,-4%,2%,5%
CCOC(=O)C1=C(CC)OC(N)=C(C#N)C1c1ccc(OC)cc1OC (stereo unspecified),-3%,1%,0%,0%,0%,4%
Clc1ccc(SCc2cn3ccsc3n2)cc1,2.8µM*,25%,-5%,4µM*,11µM*,?
Cc1ccc2nc(-c3ccc4c(c3)OCCO4)cc(C(=O)O)c2c1,25%,?,6%,13%,2.4µM*,?
COc1ccc2nc(-c3ccccc3)cc(C(=O)OCC(=O)N3CC(C)OC(C)C3)c2c1 (stereo unspecified),-10%,·,·,-5%,19µM*,-6%
Cc1cccc2c1cnn2C(=O)Nc1ccccc1Br,?,·,·,?,?,7%
Cc1ccc(C)c(/C=C2\N=C(c3ccccc3F)OC2=O)c1,-8%,·,·,6%,?,2%
CCC(=O)NCCc1nc2cc(NC(=O)c3cccc([N+](=O)[O-])c3)ccc2n1C,?,·,·,3.5µM*,?,?
COc1ccc(-c2csc(NC3=NCCCCC3)n2)cc1,?,-4%[1.84 µM],-1%,?,12µM*,25%
O=C(Nc1ccc(S(=O)(=O)N2CCCC2)cc1)c1ccc2c(=O)n3c(nc2c1)CCCCC3,-7%,-61%,-3%,-18%,1%,-4%
SMILES,NPC1 prom act,SMN2 splice enh,KinaseGlo FLuc,Rab9 promoter act,FLuc modulator,ELG1 genotox
Cc1ccc(NC(CC(=O)c2ccccc2)C(=O)O)cc1Cl (stereo unspecified),10%,·,·,?,2.1µM*,?
N#Cc1ccsc1NC(=O)COC(=O)c1cc2ccccc2cc1O,18%,22µM*,-5%,3.2µM*,4.3µM*,?
Cc1ccc(NC(=O)c2cc(S(=O)(=O)N3CCOCC3)cn2C)cc1F,-7%,·,·,-1%,5%,0%
COc1ccc(Cn2c(-c3ccccc3)nc3c(c(=O)c4ccccc4n3C)c2=O)cc1,0%,-41%,-1%,-2%,1%,5%
COc1cccc(C(=O)Nc2ccncc2)c1OC,-4%,·,·,-6%,-9%,-2%
CC12CCC(=O)N1C(C(=O)N1CCN(c3ccc([N+](=O)[O-])cc3)CC1)CS2 (stereo unspecified),·,·,·,·,·,-10%
O=C(c1cnn(C(=O)c2ccc(O)cc2)c1)c1ccccc1O,2%,-6%,-10%,0%,3.8µM*,-4%
